Screens: PubChem BioAssay, National Center for Advancing Translational Sciences (NCATS)
12-LOX inh: Primary qHTS assay for inhibitors of human arachidonate 12S-lipoxygenase (ALOX12): Round 2; purified 12hLO, xylenol orange hydroperoxide absorbance; 580,000 compounds, 1.1% hits; Polyunsaturated fatty acid lipoxygenase ALOX12 (Homo sapiens), P18054; AID 1671190, 2021; Potency, µM (top dose mostly 108 µM), for the others: top-dose activity change, negative = inhibition, actives largely listed as inhibitors; note: potency is the fitted concentration of half-maximal effect; % is set by controls: 0 for no effect and ±100 for the full control effect
Target sequence (P18054 whole entry, looked up): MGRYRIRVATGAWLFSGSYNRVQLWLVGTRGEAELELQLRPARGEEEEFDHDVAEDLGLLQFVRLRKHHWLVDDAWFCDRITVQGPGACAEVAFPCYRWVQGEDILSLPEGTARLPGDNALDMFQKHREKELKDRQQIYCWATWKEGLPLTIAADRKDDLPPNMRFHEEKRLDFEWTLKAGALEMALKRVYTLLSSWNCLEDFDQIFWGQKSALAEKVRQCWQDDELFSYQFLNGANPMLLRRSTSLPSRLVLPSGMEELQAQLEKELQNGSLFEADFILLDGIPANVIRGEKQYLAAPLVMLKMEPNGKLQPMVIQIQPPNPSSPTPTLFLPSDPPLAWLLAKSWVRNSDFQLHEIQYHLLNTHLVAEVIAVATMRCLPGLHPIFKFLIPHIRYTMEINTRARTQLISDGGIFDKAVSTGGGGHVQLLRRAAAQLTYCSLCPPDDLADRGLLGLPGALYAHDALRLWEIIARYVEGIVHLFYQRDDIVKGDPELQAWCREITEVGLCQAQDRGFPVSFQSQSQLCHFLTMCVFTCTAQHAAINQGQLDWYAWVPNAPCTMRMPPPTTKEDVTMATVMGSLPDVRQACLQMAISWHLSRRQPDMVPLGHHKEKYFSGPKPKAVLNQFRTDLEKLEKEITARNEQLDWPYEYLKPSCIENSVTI
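Purified human 12hLO (150 nM final) in 25 mM Hepes, 0.01% Triton X-100, pH 7.0 was preincubated 15 min at room temperature with compound. Then 40 uM arachidonic acid was added, 30 min. Hydroperoxide was read by Fe-XO absorbance ratio 573/405 nm.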
Nrf2 inh: Nrf2 qHTS screen for inhibitors; Potency, µM (highest dose often 46 µM), without a hit: top-dose activity change, negative = inhibition, most hits filed as inhibitors; A549 ARE-Fluc reporter, luciferase luminescence, 18-24 h; 360,000 compounds, 2.1% hits; note: potency is the fitted concentration of half-maximal effect; % is set by controls: 0 for no effect and ±100 for the full control effect; nearly all actives have a fitted effect of over 60% in size
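A549 ARE_Fluc cells, 5000/well, 5% FBS OPTI-MEM; compounds in dose-response, 18-24 h at 37 °C/5% CO2; CellTiter-Fluor viability read (Ex 405/Em 525), then BugLite luciferase luminescence = Nrf2 activity.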
ERG-DNA inh: qHTS for Small Molecule Inhibitors of the ERG Ets/DNA interaction. Transcriptional regulator ERG (Homo sapiens), P11308. fluorescence polarization, His-ERG Ets domain / labelled DNA. Potency, µM (highest dose often 76.9 µM), for inactives: at the top dose FP activity, negative = inhibition, most hits filed as inhibitors. 370,000 compounds, 0.028% hits. AID 624246, 2012; active = well fitted inhibition curve with a large enough effect in the polarisation, with a control signal flat; inconclusive = small, poorly fitted or top-dose-only effect, or effect the other way, or a change in a side signal; inactive = no such curve, though single readings can be large or run the other way; the % refers to the polarisation;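 note: polarization taken with two DNA probes labelled with fluorescein and Texas red; potency is the fitted concentration of half-maximal effect; % of control where 0% means no effect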
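His-tagged ERG Ets domain (1 uM in the protein solution; 300mM KCl, 50mM Tris-HCl, 1mM EDTA, 1mM DTT, pH 7.5) received compound, then a probe mix of 5 nM fluorescein-DNA and 100nM Texas-615-DNA. Fluorescence polarization was read for both dyes.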
A549 tox: Nrf2 qHTS screen for inhibitors: counterscreen for cytotoxicity; Potency, µM (titrated, usually from 46 µM), for the others: top-dose activity change, negative = cytotoxicity, usual class: inhibitors; AID 504648, 2011; A549 ARE-Fluc cells, CellTiter-Fluor viability, 18-24 h; 390,000 compounds, 0.16% hits; note: potency is the fitted concentration of half-maximal effect; % is set by controls: 0 for no effect and ±100 for the full control effect
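A549 ARE_Fluc cells in 5% FBS OPTI-MEM were exposed to compounds in concentration-response for 18-24 h at 37 deg C. Viability was read by CellTiter-Fluor fluorescence (Ex 405/Em 525) after 30 min, before the luciferase read.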
Nrf2 activator: qHTS of Nrf2 Activators; AREc32 ARE-luciferase reporter (MCF7-derived line), luminescence, 24 h; Potency, µM (doses to about 46.1 µM), without a hit: at the highest dose activation, most hits filed as activators; 410,000 compounds, 0.31% hits; note: potency is the fitted concentration of half-maximal effect; % of control where 0% means no effect; nearly all actives have a fitted effect of over 65% in size
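Steps: seed AREc32_Fluc cells (1000/well, 5% FBS OPTI-MEM); incubate overnight at 37 deg C; add 23 nL compound; incubate 24 hr; add Steady-Glo; hold 30 min RT; read luminescence.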
LDHA inh: qHTS assay for inhibitors of human lactate dehydrogenase. L-lactate dehydrogenase A chain (Homo sapiens), P00338. purified LDHA, NADH/diaphorase-resazurin fluorescence; hits give low values. activity change, % (values are at about 110 or 230 µM). 480,000 compounds, 0.15% hits. AID 1347041, 2019; in the data active = activity change below about -30%; inconclusive = mostly about -25% to -30%;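 note: plate controls were DMSO wells for no effect and wells without enzyme for full effect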
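Resorufin fluorescence (ex540/em590), read at 0 and 20 min after diaphorase/resazurin addition, reports the NADH left after a 5 min room-temperature reaction of 2 nM human LDH5 with 0.06 mM NADH and 0.2 mM pyruvate.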
* marks the source's active call; other numbers are inactive results; ? = inconclusive; . = no result given; [ ] = another dose, or the depositor's remark. Compounds with a hit are over-represented: about 2.7% of the library has one in this group of screens. Unless noted, calls come from the whole dose curve; as a rule, active = well fitted curve in the direction sought with a large enough effect; inconclusive = small, poorly fitted or top-dose-only effect, or another doubt; inactive = no such curve, though single readings can be large; an effect the other way counts as inactive or inconclusive.

SMILES | 12-LOX inh | Nrf2 inh | ERG-DNA inh | A549 tox | Nrf2 activator | LDHA inh
Cc1ccc(NC(=S)NCCC(c2ccccc2)c2ccccc2)c(C)c1 | ? | ? | 2% | 1% | 2% | -8
Cc1ccc(NC(=O)CN2C(=O)N/C(=C/c3cccn3-c3ccc(C(=O)O)cc3)C2=O)cc1 | ? | ? | -6% | -12% | -1% | -30*
CCC(=O)N1c2ccc(S(=O)(=O)NCCc3ccc(OC)c(OC)c3)cc2CC1C (stereo not drawn) | -8% | ? | -6% | 2% | 0% | -1
O=C(NC1CCN(Cc2ccccc2)CC1)c1ccc(S(=O)(=O)NCc2ccco2)cc1 | 3% | 6.5µM* | -1% | -12% | 0% | -3
Cc1cccc(C)c1NC(=O)CNC(=O)C(C)N1CCN(c2cccc(Cl)c2)CC1 (stereo not drawn) | -1% | 0% | 0% | 9% | 0% | -5
Brc1cccc(CNCc2cccnc2-n2cccn2)c1 | ? | . | . | . | . | 0
Cc1csc(NC(=O)c2ccncc2)n1 | -5% | 12% | -8% | 0% | 5% | -2
COc1ccccc1NC(=O)Cc1csc(NC(=S)Nc2ccc(C)cc2)n1 | 10µM* | ? | -1% | -28% | 4% | -15
CCCCN(C(=O)CSc1nnc(-c2ccc(Cl)cc2)o1)c1c(N)n(CC(C)C)c(=O)[nH]c1=O | ? | 18µM* | 6% | ? | 0% | -7
N#CC(c1ccccn1)c1ncc(C(F)(F)F)cc1Cl (stereo not drawn) | -21% | 12% | 2% | 8% | 5% | -1
COc1cccc(CN(C)C(=O)c2ccc(NS(=O)(=O)c3ccc4[nH]c(=O)[nH]c4c3)cc2)c1OC | 1% | 7% | 0% | -2% | -1% | -1
Cn1c(/C=C/c2ccc(Cl)cc2Cl)c([N+](=O)[O-])c(=O)n(C)c1=O | -4% | 26µM* | -13% | ? | ? | -4
N#Cc1ccc(F)c(CSc2nnc(NCc3ccccc3)s2)c1 | ? | . | . | . | . | 6
O=C(Nc1ccc2nsnc2c1)c1cccs1 | 0% | 5% | 2% | -6% | 8.9µM* | -5
Cc1cccc(OCC2(CNCc3cnn(C)c3)C[C@@H](O)[C@@H](O)C2)n1 (stereo partly drawn) | 28µM* | . | . | . | . | .
COc1ccc(NC(=O)Cn2c(SCc3cc(C)ccc3C)nc3ccncc32)cc1OC | -10% | . | . | . | . | -9
O=C(C[n+]1c2ccccc2cc2ccccc21)c1ccc(F)cc1 | . | . | . | . | . | -45*
O=[N+]([O-])c1cccnc1N1CCC(c2cc(-c3cccc(C(F)(F)F)c3)n[nH]2)CC1 | -29% | 21µM* | -5% | ? | -1% | -2
Cc1cccc(N2CCN(CC(=O)Nc3ccc(S(=O)(=O)N4CCOCC4)cc3)CC2)c1C | 1% | 16µM* | 16% | -14% | 0% | 0
COc1ccc(C=O)cc1COc1ccc(C=O)cc1 | ? | . | . | . | . | 1
Cc1ccc(F)c(Nc2ncnc3c2oc2ccccc23)c1 | 4.5µM* | . | . | . | . | 6
Cc1cccc(-n2ncc3c2CCCC3NC(=O)CCC(F)(F)F)c1C (stereo not drawn) | 38% | . | . | . | . | .
COc1ccc(-c2nn(-c3ccccc3)cc2/C=N/NC(=S)NC(C)C)cc1OC | 35µM* | ? | . | -6% | 0% | -5
C=CCNc1nc(N)c([N+](=O)[O-])c(Nc2ccccc2OC)n1 | 0% | 21µM* | 3% | -19% | 2% | -13
CCCOc1ccc(-c2nc(C#N)c(N3CCN(Cc4ccccc4)CC3)o2)cc1 | ? | . | . | . | . | -19
